Where “and” joins values, the source holds several entries; their conditions need not be identical. Equal entries are not always repeated. Results filed as inconclusive are left out. Where a call stands in place of a potency, no number is given. Calls of active or inactive are those of the source. Unless noted, calls follow the shape of the dose curve; as a rule, active = well fitted curve in the direction sought with a large enough effect; inconclusive = small, poorly fitted or top-dose-only effect, or another doubt; inactive = no such curve, though single readings can be large; an effect the other way counts as inactive or inconclusive.
Tests used:
[1] = target: alpha-glucosidase (Oryza sativa, rice) (UniProt Q653V4); test: Counterscreen for Glucocerebrosidase Inhibitors: qHTS Assay for Rice alpha-Glucosidase at pH 5.0 (AID 997); settings: rice alpha-glucosidase enzyme activity; series mostly up to 76.9 µM
Outline: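 Endpoint fluorogenic assay at pH 5.0: compounds (0.7 nM to 77 uM) titrated against 4 nM rice enzyme and 400 uM 4-MU-alpha-glucoside for 20 min at room temperature; NaOH/glycine stop, read ex 365/em 440 nm, Hill-fitted AC50.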

[2] = Validation of Assay for Modulators of Lamin A Splicing (AID 1459; active = well fitted curve in the direction sought with a large enough effect in the signal ratio; the % refers to the signal ratio;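 also: cells exposed to compound for two days before reading; ratio rise marks activators and ratio drop marks inhibitors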); settings: Lamin A splicing dual RFP/GFP fluorescence reporter; series mostly up to 9.22 µM
Outline: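 Readout: ratio of GFP (500-530 nm) to RFP (575-640 nm) total object intensity by 488 nm laser-scanning cytometry after 48 hrs. Cells were HeLa S3 clones carrying lamin A-EGFP minigene plus DsRed2 viability reporter; vehicle 0.5% DMSO final.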

[3] = target: DNA repair nuclease/redox regulator APEX1 (Homo sapiens) (UniProt P27695); test: qHTS Validation Assay for Inhibitors of the Human Apurinic/apyrimidinic Endonuclease 1 (APE1) (AID 1705;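 also: TAMRA fluorescence gain over two minutes as APE1 cuts a quenched THF abasic duplex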); settings: purified APE1 endonuclease activity, fluorescence, titration; series mostly up to 57.1 µM
Sequence of DNA repair nuclease/redox regulator APEX1 (Homo sapiens) (P27695 whole entry, looked up): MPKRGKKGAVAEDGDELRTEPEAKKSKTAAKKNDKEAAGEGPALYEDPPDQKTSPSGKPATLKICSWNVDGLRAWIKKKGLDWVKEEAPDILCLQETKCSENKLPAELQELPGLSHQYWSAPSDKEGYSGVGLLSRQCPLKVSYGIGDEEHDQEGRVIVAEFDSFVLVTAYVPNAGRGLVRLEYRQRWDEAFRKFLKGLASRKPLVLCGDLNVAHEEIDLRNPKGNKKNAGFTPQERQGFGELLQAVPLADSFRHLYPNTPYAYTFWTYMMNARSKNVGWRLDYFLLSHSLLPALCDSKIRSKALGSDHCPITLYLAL
Outline: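 Read-out: TAMRA fluorescence (525 nm ex, 598 nm em) from cleavage of a quenched THF abasic-site duplex, 50 nM final; activity taken as intensity change between third and first of three reads 60 s apart.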

[4] = Counterscreen for APE1 Inhibitors: Fluorescent Dye Displacement Validation Assay (AID 1707); settings: fluorescent dye displacement from DNA; series mostly up to 57.1 µM
Outline: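 Reaction mixture of 250 nM Thiazole Orange and 50 nM double-stranded abasic-site DNA was dispensed, compounds were pin-transferred, and fluorescence was read at endpoint (480 nm ex, 540 nm em). Reduced fluorescence indicated dye displacement by DNA binding.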

[5] = qHTS for differential inhibitors of proliferation of Plasmodium falciparum line 7G8 (AID 1815); settings: Plasmodium falciparum 7G8 proliferation inhibition; series mostly up to 28.7 µM;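 also: parasite growth measured after three days of incubation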; also: potency is read from the fitted curve at half-maximal effect
[6] = qHTS for differential inhibitors of proliferation of Plasmodium falciparum line GB4 (AID 1816); settings: Potency: Plasmodium falciparum GB4 proliferation inhibition; series mostly up to 28.7 µM;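 also: parasite growth measured after 72 h incubation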; also: potency is read from the fitted curve at half-maximal effect
[7] = qHTS for differential inhibitors of proliferation of Plasmodium falciparum line 3D7 (AID 1876); also: potency is read from the fitted curve at half-maximal effect; settings: P. falciparum 3D7 proliferation inhibition; series mostly up to 28.7 µM
[8] = target: Endonuclease 4 (Escherichia coli (strain K12)) (UniProt P0A6C1); test: Counterscreen for APE1 Inhibitors: qHTS Validation Assay for Inhibitors of Endonuclease IV (AID 1708); settings: E. coli endonuclease IV, DNA cleavage fluorescence; series mostly up to 57.1 µM
Outline: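 The reaction buffer contained 50 mM Tris-HCl pH 7.5, 50 mM NaCl, 2 mM MgCl2, 1 mM DTT and 0.01% Tween-20. Incision of a 50 nM fluorophore/quencher THF substrate by 2 nM enzyme was measured kinetically.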

[9] = Cell Viability - LYMP1-002 - Assay at 40 hr (AID 994); settings: LYMP1-002 lymphoblastoid cell viability; series mostly up to 92.2 µM; also: nearly all actives have a fitted effect of over 60% in size
Outline: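 qHTS cytotoxicity; 2500 cells/well, 5 hr 37 C settle, compound 40 hr 37 C. CellTiter-Glo, 30 min RT, luminescence (ATP). Concentration-response, Hill fit → AC50. Pos. ctrl tetraoctylammonium bromide.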

[10] = qHTS Assay for Lipid Storage Modulators (AID 1519; calls by dose curve; also: potency is read from the fitted curve at half-maximal effect); settings: Drosophila S3 cells, BODIPY lipid droplet/cell ratio, laser cytometry, cells loaded with oleic acid
Outline: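 Cells seeded at 5,000 per well were treated with compounds over a concentration series and loaded with oleic acid (400 uM, as added). Lipid droplet fluorescence (488 nm excitation, 500-530 nm channel) was read by laser-scanning cytometry and normalized to 20 uM Triacsin C.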

[11] = measured here: cell count channel max response
[12] = measured here: lipid channel max response

NC1(C(=O)O)CCCCC1
outcome [1]: inactive
outcome [2]: inactive
Potency [3]: inactive
Potency [4]: inactive
Potency [5]: inactive
Potency [6]: inactive
Potency [7]: inactive

CC1C(=O)N(C)C(=O)c2nc[nH]c21 (stereo unspecified)
outcome [2]: inactive
Potency [3]: inactive
Potency [8]: inactive
Potency [5]: inactive
Potency [6]: inactive
Potency [7]: inactive

CC(N)(Cc1ccc(O)cc1)C(=O)O (stereo unspecified)
outcome [2]: inactive
Potency [4]: inactive
Potency [8]: inactive
Potency [5]: inactive
Potency [6]: inactive
Potency [7]: inactive

CCCc1c(-c2ccc(O)cc2)nn(-c2ccc(O)cc2)c1-c1ccc(O)cc1
outcome [1]: inactive
outcome [2]: inactive
Potency [3]: inactive
Potency [4]: inactive
Potency [6]: inactive
Potency [7]: inactive

c1ccc2c(c1)CC(N1CCN(c3cccc4c3OCCO4)CC1)C2
outcome [1]: inactive
outcome [2]: inactive
Potency [3]: inactive
Potency [4]: inactive
Potency [7]: 12.6 µM (active)

O=C1C2C=CC=CC2=NC(=S)N1CCN1CCC(=C(c2ccc(F)cc2)c2ccc(F)cc2)CC1 (stereo unspecified)
outcome [2]: inactive
Potency [3]: inactive
Potency [5]: 8.91 µM (active)

NC(=O)c1ccccc1
outcome [9]: inactive
outcome [1]: inactive
outcome [2]: inactive
Potency [3]: inactive
Potency [8]: inactive
Potency [5]: inactive
Potency [6]: inactive
Potency [7]: inactive

CCCn1c(=O)c2[nH]c(-c3ccc(S(=O)(=O)O)cc3)nc2n(CCC)c1=O
outcome [1]: inactive
outcome [2]: inactive
Potency [3]: inactive
Potency [8]: inactive
Potency [5]: inactive
Potency [7]: inactive

CCN(c1nc(N)c(C(=O)N=C(N)N)nc1Cl)C(C)C
outcome [1]: inactive
outcome [2]: inactive
Potency [8]: inactive
Potency [5]: 11.2 µM (active)
Potency [6]: 7.94 µM (active)
Potency [7]: 10 µM (active)

CC(=O)N[C@@H](Cc1c[nH]c2ccccc12)C(=O)OCc1cc(C(F)(F)F)cc(C(F)(F)F)c1
outcome [1]: inactive
activity change, negative = inhibition ([10]; at 57.5 µM (top of the series)): -1.99% (inactive)
max response [10, 11]: -16.3%
max response [10, 12]: -17.3%
Potency [6]: inactive
Potency [7]: inactive

N=C(N)SCCc1cnc[nH]1
outcome [1]: inactive
activity change, negative = inhibition ([10]; at 57.5 µM (top of the series)): 2.03% (inactive)
max response [10, 11]: 1.98%
max response [10, 12]: 5.06%
Potency [3]: inactive
Potency [4]: inactive
Potency [8]: inactive
Potency [5]: inactive
Potency [6]: inactive
Potency [7]: inactive

N[C@H](C(=O)O)c1cc(O)cc(O)c1
outcome [1]: inactive
activity change, negative = inhibition ([10]; at 57.5 µM (top of the series)): 10.3% (inactive) and 1.43% (inactive) and 0.261% (inactive)
max response [10, 11]: 7.08% and 3.62% and -19%
max response [10, 12]: 19.7% and 15.4% and -15.9%
Potency [3]: inactive
Potency [8]: inactive
Potency [5]: inactive
Potency [6]: inactive
Potency [7]: inactive

CNCCNS(=O)(=O)c1cccc2cnccc12
outcome [1]: inactive
activity change, negative = inhibition ([10]; at 57.5 µM (top of the series)): 0.292% (inactive)
max response [10, 11]: 5.66%
max response [10, 12]: 5.52%
Potency [3]: inactive
Potency [4]: inactive
Potency [8]: inactive
Potency [5]: inactive
Potency [6]: inactive
Potency [7]: inactive

CC(C)NC[C@H](O)COc1ccc(CC(N)=O)cc1
outcome [1]: inactive
activity change, negative = inhibition ([10]; at 25.7 µM (top of the series)): -3.22% (inactive) and -3.29% (inactive)
activity change, negative = inhibition ([10]; at 57.5 µM (top of the series)): 0.49% (inactive) and -5.77% (inactive)
max response [10, 11]: -3.12% [middle of 4 runs]
max response [10, 12]: -2.86% [middle of 4 runs]
Potency [3]: inactive
Potency [4]: inactive
Potency [5]: inactive
Potency [6]: inactive
Potency [7]: inactive

CC(C)NC[C@H](O)COc1cccc2ccccc12
activity change, negative = inhibition ([10]; at 57.5 µM (top of the series)): 8.19% (inactive)
max response [10, 11]: 19.6%
max response [10, 12]: 29.6%

O=C(O)Cc1c[nH]c2ccc(O)cc12
outcome [1]: inactive
activity change, negative = inhibition ([10]; at 57.5 µM (top of the series)): 1.1% (inactive)
max response [10, 11]: -19.7%
max response [10, 12]: -16.3%
Potency [3]: inactive
Potency [4]: inactive
Potency [5]: inactive
Potency [6]: inactive

CCCCCCCCCCCCCCCCCCOC[C@H](COP(=O)([O-])OCC[N+](C)(C)C)OC
activity change, negative = inhibition ([10]; at 57.5 µM (top of the series)): 1.74% (inactive)
max response [10, 11]: 55.6%
max response [10, 12]: 57.7%
Potency [4]: inactive
Potency [8]: inactive
Potency [5]: inactive
Potency [6]: inactive
Potency [7]: inactive

CC[C@@H]1Cc2cc(O)ccc2C2=C1c1ccc(O)cc1C[C@H]2CC
outcome [1]: inactive
activity change, negative = inhibition ([10]; at 57.5 µM (top of the series)): -3.04% (inactive)
max response [10, 11]: -26.2%
max response [10, 12]: -25.3%
Potency [3]: inactive
Potency [8]: inactive
Potency [5]: 5.62 µM (active)
Potency [6]: 4.47 µM (active)
Potency [7]: 11.2 µM (active)

CC1CNCCN1S(=O)(=O)c1cccc2cnccc12 (stereo unspecified)
activity change, negative = inhibition ([10]; at 57.5 µM (top of the series)): -0.941% (inactive)
max response [10, 11]: 3.07%
max response [10, 12]: 3.63%
Potency [8]: inactive
Potency [6]: 12.6 µM (active)
Potency [7]: inactive

CN(C)S(=O)(=O)c1ccc2c(c1)/C(=C/c1cc3c([nH]1)CCCC3)C(=O)N2
outcome [1]: inactive
Potency [10]: 28.2 µM (active)
max response [10, 11]: 59.5%
max response [10, 12]: -52.8%
Potency [4]: inactive
Potency [8]: inactive
Potency [5]: 4.47 µM (active)
Potency [6]: 5.01 µM (active)
Potency [7]: 3.55 µM (active)

OC1(c2ccc(Cl)cc2)CCN(Cc2c[nH]c3ccccc23)CC1
outcome [1]: inactive
outcome [2]: inactive

CCCc1c(OCCCOc2ccc(OCC(=O)O)cc2)ccc(C(C)=O)c1O
outcome [1]: inactive
activity change, negative = inhibition ([10]; at 57.5 µM (top of the series)): 1% (inactive)
max response [10, 11]: 51.1%
max response [10, 12]: 51.4%
Potency [4]: inactive
Potency [5]: inactive
Potency [6]: inactive
Potency [7]: inactive
